Data reported in PubChem BioAssay (Tox21).
Inconclusive results are not listed. Active and inactive are the calls of the source. Unless noted, calls follow the shape of the dose curve; as a rule, active = well fitted curve in the direction sought with a large enough effect in the repeat runs; inconclusive = weak or mixed curves; inactive = no such curve, though single readings can be large; an effect the other way counts as inactive or inconclusive.

Legend:
[1] = target: Acetylcholinesterase (Homo sapiens) (UniProt P22303); experiment: Acetylcholinesterase (AChE) small molecule antagonists: enzyme-based qHTS assay (AID 1347397; calls by dose curve; also: nearly all actives have a fitted effect of over 55% in size); settings: Potency: AChE enzyme activity inhibition
How it was run: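 First, recombinant human AChE (50 mU/mL as dispensed) received test compound or DMSO. Second, plates stood 30 min at room temperature. Third, DTNB and acetylthiocholine were added, followed by 10 min at room temperature and colorimetric detection.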

[2] = target: Acetylcholinesterase (Homo sapiens) (UniProt P22303); experiment: Acetylcholinesterase (AChE) small molecule antagonists: fluorescence cell-based qHTS assay (AID 1347398; calls by dose curve; also: nearly all actives have a fitted effect of over 50% in size); settings: Potency: AChE activity
How it was run: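 Homogeneous quantitative HTS format. SH-SY5Y cells seeded at 2,000 per well settle overnight at 37 C. Compound pretreatment runs 30 min (37 C, 5% CO2); substrate/probe mix then reacts 40 min at RT before reading 490/520 nm.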

[3] = target: Acetylcholinesterase (Homo sapiens) (UniProt P22303); experiment: Acetylcholinesterase (AChE) small molecule antagonists: enzyme-based qHTS assay with human liver microsomes (AID 1347399; calls by dose curve; also: nearly all actives have a fitted effect of over 60% in size); settings: Potency: qHTS inhibition
How it was run: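 Recombinant human AChE (50 mU/mL in the enzyme mix) and human liver microsomes (0.25 mg/mL final) were preincubated with compound and NADPH (0.25 mg/mL final) for 30 min at 37 C. Acetylthiocholine/DTNB was then added; thiocholine was read colorimetrically after 10 min at room temperature.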

[4] = target: Cytochrome P450 2D6 (Homo sapiens) (UniProt P10635); experiment: Cytochrome P450 Family 2 Subfamily D Member 6 (CYP2D6) small molecule antagonists: luciferase reporter qHTS assay (AID 1671196); also: nearly all actives have a fitted effect of over 50% in size; also: potency is read from the fitted curve at half-maximal effect; as to activity change, negative = inhibition: series mostly up to about 120 µM
How it was run: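 CYP2D6 activity was followed as luminescence from its luciferin product after a 1 h NADPH-driven reaction at room temperature. Enzyme-substrate mix and compound were pre-incubated for 10 min, and the signal was read 20 min after adding detection reagent.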

[5] = target: Cytochrome P450 2C19 (Homo sapiens) (UniProt P33261); experiment: Cytochrome P450 Family 2 Subfamily C Member 19 (CYP2C19) small molecule antagonists: luciferase reporter qHTS assay (AID 1671197); also: nearly all actives have a fitted effect of over 65% in size; also: potency is read from the fitted curve at half-maximal effect; as to activity change, negative = inhibition: series mostly up to about 120 µM
How it was run: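 Relative luminescence units recorded 20 min after the detection reagent stopped a 1 h, 37C CYP2C19 reaction on proluciferin substrate, which was started by NADPH regeneration following 10 min room-temperature compound preincubation; ketoconazole positive control.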

[6] = target: Voltage-gated inwardly rectifying potassium channel KCNH2 (Homo sapiens) (UniProt Q12809); experiment: Human Ether-a-go-go-Related Gene (hERG) channel small molecule antagonists: fluorescence cell-based qHTS assay (AID 1671200); also: nearly all actives have a fitted effect of over 50% in size; also: potency is read from the fitted curve at half-maximal effect;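 as to activity change, negative = inhibition: hERG-expressing U2OS cells given a thallium stimulus after FluxOR II dye loading; series mostly up to about 77 µM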
How it was run: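 Cell line hERG-U2OS; dye FluxOR II, 1 h RT dark; Tl+ stimulus; ex 480/em 540 nm, read each second for 2 min.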

[7] = target: Cytochrome P450 2C9 (Homo sapiens) (UniProt P11712); experiment: Cytochrome P450 Family 2 Subfamily C Member 9 (CYP2C9) small molecule antagonists: luciferase reporter qHTS assay (AID 1671198); also: nearly all actives have a fitted effect of over 50% in size; also: potency is read from the fitted curve at half-maximal effect; as to activity change, negative = inhibition: series mostly up to about 120 µM
How it was run: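 Enzyme-substrate mix preincubated with compound 10 min at room temperature; reaction started with NADPH regeneration solution, 1 h 37C. Luminescent luciferin product read after 20 min detection reagent.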

[8] = target: Cytochrome P450 3A4 (Homo sapiens) (UniProt P08684); experiment: Cytochrome P450 Family 3 Subfamily A Member 4 (CYP3A4) small molecule antagonists: luciferase reporter qHTS assay (AID 1671201); also: nearly all actives have a fitted effect of over 50% in size; also: potency is read from the fitted curve at half-maximal effect; as to activity change, negative = inhibition: series mostly up to about 120 µM
How it was run: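 Room-temperature assay throughout: 10 min compound–enzyme/substrate preincubation, 1 h reaction after NADPH regeneration solution, 20 min detection. Luciferin formed from proluciferin substrate is quantified by luminescence.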

[9] = target: Cytochrome P450 1A2 (Homo sapiens) (UniProt P05177); experiment: Cytochrome P450 Family 1 Subfamily A Member 2 (CYP1A2) small molecule antagonists: luciferase reporter qHTS assay (AID 1671199); also: nearly all actives have a fitted effect of over 50% in size; also: potency is read from the fitted curve at half-maximal effect; as to activity change, negative = inhibition: series mostly up to about 120 µM
How it was run: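 Luminescence from luciferin formed by CYP1A2 from a proluciferin substrate, read 20 min after detection reagent. Compound was pre-incubated 10 min with enzyme-substrate, and reaction started with NADPH regeneration solution for 1 h at room temperature; furafylline control.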
% is scaled to controls: 0 for no effect and ±100 for the full control effect.

Chain of Cytochrome P450 3A4 (Homo sapiens) (P08684 whole entry, looked up): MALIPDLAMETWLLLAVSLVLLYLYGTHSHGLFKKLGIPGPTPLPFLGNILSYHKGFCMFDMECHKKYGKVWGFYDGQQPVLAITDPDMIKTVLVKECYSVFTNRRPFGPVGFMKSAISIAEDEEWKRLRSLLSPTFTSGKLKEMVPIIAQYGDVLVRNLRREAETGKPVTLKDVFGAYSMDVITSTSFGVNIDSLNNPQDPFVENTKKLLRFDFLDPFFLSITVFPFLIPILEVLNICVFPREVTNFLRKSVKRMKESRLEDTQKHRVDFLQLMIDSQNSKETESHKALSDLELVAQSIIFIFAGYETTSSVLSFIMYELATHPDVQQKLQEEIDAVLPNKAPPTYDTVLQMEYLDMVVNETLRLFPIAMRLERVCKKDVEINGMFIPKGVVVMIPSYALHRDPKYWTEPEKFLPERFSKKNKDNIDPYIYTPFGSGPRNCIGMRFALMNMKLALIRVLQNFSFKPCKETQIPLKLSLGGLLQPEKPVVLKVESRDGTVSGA
Chain of Cytochrome P450 1A2 (Homo sapiens) (P05177 whole entry, looked up): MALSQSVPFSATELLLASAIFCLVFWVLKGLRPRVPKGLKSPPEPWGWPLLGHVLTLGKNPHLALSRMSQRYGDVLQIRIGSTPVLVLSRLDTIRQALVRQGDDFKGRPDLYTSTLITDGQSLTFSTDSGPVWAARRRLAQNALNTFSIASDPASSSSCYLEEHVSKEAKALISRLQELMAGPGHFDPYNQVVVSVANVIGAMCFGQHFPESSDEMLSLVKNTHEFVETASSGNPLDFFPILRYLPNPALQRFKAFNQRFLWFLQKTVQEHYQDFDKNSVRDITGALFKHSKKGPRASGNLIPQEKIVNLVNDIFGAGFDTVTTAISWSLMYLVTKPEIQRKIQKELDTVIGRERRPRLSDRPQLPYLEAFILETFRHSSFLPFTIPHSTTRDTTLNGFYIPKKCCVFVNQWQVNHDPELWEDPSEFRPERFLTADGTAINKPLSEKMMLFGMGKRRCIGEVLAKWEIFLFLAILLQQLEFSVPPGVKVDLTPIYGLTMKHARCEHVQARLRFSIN
Chain of Acetylcholinesterase (Homo sapiens) (P22303 whole entry, looked up): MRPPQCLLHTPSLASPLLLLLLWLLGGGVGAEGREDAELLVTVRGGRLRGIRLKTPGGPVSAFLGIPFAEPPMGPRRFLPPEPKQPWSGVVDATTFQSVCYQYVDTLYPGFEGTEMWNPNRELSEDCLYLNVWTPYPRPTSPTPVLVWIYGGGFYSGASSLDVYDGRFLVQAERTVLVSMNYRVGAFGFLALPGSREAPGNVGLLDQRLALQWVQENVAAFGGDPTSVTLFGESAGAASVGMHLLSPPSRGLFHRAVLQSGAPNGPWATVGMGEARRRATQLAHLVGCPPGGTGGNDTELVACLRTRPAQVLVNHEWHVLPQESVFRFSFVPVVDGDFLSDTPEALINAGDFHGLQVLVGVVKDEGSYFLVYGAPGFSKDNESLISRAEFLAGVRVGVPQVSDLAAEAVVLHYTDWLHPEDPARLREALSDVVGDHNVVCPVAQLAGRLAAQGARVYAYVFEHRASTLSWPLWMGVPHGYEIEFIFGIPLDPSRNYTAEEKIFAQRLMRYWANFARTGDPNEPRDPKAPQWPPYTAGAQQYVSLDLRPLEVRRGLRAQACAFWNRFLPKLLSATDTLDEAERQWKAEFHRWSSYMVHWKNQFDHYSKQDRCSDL
Chain of Cytochrome P450 2C9 (Homo sapiens) (P11712 whole entry, looked up): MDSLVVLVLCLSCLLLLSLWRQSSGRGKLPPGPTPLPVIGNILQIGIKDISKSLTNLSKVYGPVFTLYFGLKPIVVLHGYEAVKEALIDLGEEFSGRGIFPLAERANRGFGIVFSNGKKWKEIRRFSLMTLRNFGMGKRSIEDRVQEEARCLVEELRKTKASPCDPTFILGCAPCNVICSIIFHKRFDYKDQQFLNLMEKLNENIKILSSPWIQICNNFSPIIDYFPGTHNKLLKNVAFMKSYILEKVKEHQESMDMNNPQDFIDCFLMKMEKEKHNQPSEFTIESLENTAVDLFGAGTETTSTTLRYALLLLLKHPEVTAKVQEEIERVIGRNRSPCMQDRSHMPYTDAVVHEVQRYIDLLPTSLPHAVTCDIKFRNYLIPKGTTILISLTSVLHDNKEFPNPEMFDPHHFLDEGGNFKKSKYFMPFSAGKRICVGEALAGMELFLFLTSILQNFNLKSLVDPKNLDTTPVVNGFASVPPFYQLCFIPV
Chain of Voltage-gated inwardly rectifying potassium channel KCNH2 (Homo sapiens) (Q12809 whole entry, looked up): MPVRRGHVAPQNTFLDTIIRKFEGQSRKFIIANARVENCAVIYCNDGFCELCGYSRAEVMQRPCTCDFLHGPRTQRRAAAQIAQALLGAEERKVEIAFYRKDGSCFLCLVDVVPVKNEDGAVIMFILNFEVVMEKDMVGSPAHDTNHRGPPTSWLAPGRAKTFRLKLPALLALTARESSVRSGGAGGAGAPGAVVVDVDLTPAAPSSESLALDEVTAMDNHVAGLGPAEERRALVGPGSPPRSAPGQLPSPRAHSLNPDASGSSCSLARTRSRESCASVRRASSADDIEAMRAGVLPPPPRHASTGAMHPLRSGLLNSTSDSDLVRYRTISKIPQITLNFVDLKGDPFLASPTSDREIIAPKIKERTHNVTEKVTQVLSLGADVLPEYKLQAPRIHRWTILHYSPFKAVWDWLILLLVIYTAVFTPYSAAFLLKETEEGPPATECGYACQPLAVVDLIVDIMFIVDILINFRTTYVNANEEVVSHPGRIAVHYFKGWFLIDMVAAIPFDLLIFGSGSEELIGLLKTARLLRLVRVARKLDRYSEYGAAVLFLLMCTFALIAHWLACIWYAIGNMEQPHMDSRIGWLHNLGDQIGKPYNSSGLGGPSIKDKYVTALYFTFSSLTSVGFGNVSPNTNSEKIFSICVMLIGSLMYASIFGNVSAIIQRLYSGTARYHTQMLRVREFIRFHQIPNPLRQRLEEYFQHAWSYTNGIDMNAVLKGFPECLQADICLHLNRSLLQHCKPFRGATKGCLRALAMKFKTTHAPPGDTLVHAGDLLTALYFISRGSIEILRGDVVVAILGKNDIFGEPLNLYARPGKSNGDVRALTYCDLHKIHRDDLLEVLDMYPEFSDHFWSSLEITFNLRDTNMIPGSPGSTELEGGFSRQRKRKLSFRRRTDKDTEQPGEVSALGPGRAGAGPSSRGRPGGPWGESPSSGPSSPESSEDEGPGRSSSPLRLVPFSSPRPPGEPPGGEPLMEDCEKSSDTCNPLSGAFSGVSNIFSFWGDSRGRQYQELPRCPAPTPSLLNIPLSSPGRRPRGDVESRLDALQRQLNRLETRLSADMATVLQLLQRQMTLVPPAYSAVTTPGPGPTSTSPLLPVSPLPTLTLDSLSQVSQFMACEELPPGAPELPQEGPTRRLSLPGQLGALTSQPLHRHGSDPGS
Chain of Cytochrome P450 2D6 (Homo sapiens) (P10635 whole entry, looked up): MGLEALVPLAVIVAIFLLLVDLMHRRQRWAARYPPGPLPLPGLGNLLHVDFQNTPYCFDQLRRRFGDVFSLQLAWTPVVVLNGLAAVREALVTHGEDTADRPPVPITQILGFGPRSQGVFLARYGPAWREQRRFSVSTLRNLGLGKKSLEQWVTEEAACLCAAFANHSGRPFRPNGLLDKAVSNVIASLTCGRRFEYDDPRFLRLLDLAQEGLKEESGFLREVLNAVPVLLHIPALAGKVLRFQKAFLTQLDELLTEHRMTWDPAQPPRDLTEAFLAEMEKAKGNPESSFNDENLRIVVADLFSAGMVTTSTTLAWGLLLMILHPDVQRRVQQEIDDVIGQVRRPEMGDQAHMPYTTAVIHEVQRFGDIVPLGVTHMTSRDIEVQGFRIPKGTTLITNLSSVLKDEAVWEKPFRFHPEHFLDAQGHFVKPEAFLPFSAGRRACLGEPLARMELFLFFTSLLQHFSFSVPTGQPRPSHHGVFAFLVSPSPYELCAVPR
Chain of Cytochrome P450 2C19 (Homo sapiens) (P33261 whole entry, looked up): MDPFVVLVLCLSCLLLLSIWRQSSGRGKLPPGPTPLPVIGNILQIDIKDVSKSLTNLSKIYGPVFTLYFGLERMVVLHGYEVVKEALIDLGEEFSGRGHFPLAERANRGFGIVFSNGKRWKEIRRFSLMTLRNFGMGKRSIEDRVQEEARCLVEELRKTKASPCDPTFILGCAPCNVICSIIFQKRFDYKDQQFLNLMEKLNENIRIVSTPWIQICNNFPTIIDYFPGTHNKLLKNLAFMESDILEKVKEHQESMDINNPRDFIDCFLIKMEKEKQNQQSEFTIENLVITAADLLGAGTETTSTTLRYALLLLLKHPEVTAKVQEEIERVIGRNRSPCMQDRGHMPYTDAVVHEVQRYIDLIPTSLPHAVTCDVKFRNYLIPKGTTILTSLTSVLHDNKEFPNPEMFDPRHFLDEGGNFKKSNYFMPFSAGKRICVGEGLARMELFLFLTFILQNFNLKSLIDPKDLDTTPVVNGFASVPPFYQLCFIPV

CC[C@]1(O)CC[C@H]2[C@@H]3CCC4=CCCC[C@@H]4[C@H]3CC[C@@]21C
active: Potency [5] 12.3 µM
inactive: Potency [1] | Potency [2] | Potency [3] | Potency [4] | Potency [6]

S=C=NCCc1ccccc1
active: Potency [4] 11.3 µM | Potency [5] 20.1 µM | Potency [7] 17.9 µM | Potency [6] 15.5 µM | Potency [8] 20.1 µM
inactive: Potency [1] | Potency [2] | Potency [3]

CN/C(=N\[N+](=O)[O-])NCc1cnc(Cl)s1
inactive: Potency [1] | Potency [2] | Potency [3] | Potency [4] | Potency [7] | Potency [9] | Potency [6] | Potency [8]

O=C(CCCCl)c1ccc(F)cc1
inactive: Potency [1] | Potency [2] | Potency [3] | Potency [4] | Potency [7] | Potency [6] | Potency [8]
active: Potency [9] 11.5 µM

c1ccc(Nc2ccc(Nc3ccccc3)cc2)cc1
inactive: Potency [1] | Potency [2] | Potency [3]
active: Potency [4] 39.8 µM | Potency [5] 12.6 µM | Potency [7] 11.2 µM | Potency [6] 38.7 µM | Potency [8] 39.8 µM

CCCCON=O
inactive: Potency [1] | Potency [2] | Potency [3] | Potency [4] | Potency [7] | Potency [9] | Potency [6] | Potency [8]

ClC1=C(Cl)[C@]2(Cl)[C@@H]3[C@H]4C[C@H]([C@@H]5O[C@H]45)[C@@H]3[C@@]1(Cl)C2(Cl)Cl
active: Potency [5] 63.3 µM
inactive: Potency [1] | Potency [2] | Potency [3] | Potency [4] | Potency [6]

[O]=[Cr](=[O])([OH])[O][Cr](=[O])(=[O])[OH]
inactive: Potency [1] | Potency [2] | Potency [3] | Potency [4] | Potency [5] | Potency [9] | Potency [6] | Potency [8]

O=c1c2ccccc2c(=O)c2c1cc(Cl)c1[nH]c3c([nH]c12)c(Cl)cc1c(=O)c2ccccc2c(=O)c13
inactive: Potency [1] | Potency [2] | Potency [3] | Potency [4] | Potency [5] | Potency [6] | Potency [8]

CCC[CH2][Sn]([CH2]CCC)([CH2]CCC)[CH2]CCC
active: Potency [4] 20 µM | Potency [5] 35.6 µM
inactive: Potency [1] | Potency [2] | Potency [3] | Potency [8]

N#CC(C#N)=NNc1cccc(Cl)c1
active: Potency [4] 63.3 µM | Potency [5] 79.6 µM | Potency [7] 8.94 µM | Potency [8] 11.2 µM
inactive: Potency [1] | Potency [2] | Potency [3]

COc1nc(C)nc(NC(=O)NS(=O)(=O)c2ccccc2Cl)n1
inactive: Potency [1] | Potency [2] | Potency [3] | Potency [4] | Potency [5] | Potency [7] | Potency [6] | Potency [8]

[O]=[Cr][O][Cr]=[O]
active: Potency [4] 2.58 µM
inactive: Potency [1] | Potency [2] | Potency [3] | Potency [7] | Potency [6] | Potency [8]

O=c1[nH]c2cc(Cl)ccc2n1C1CCNCC1
active: Potency [4] 15.5 µM
inactive: Potency [1] | Potency [2] | Potency [3] | Potency [5] | Potency [8]

BrCCCBr
inactive: Potency [1] | Potency [2] | Potency [3] | Potency [4] | Potency [5] | Potency [7] | Potency [6] | Potency [8]

COc1c2c(cc3c1OCO3)CCN(C)C2
inactive: Potency [1] | Potency [2] | Potency [3] | Potency [5] | Potency [7] | Potency [6] | Potency [8]
active: Potency [4] 4.36 µM

NC1CCC(CC2CCC(N)CC2)CC1 (stereo not drawn)
active: Potency [4] 35 µM | Potency [8] 11.1 µM
inactive: Potency [1] | Potency [2] | Potency [3] | Potency [5] | Potency [9] | Potency [6]

c1ccc2c(c1)cc1ccc3cccc4ccc2c1c34
inactive: Potency [1] | Potency [2] | Potency [3] | Potency [4] | Potency [5] | Potency [6] | Potency [8]
active: Potency [9] 0.363 µM

CCNc1nc(NC(C)C(C)C)nc(SC)n1 (stereo not drawn)
active: Potency [5] 39.9 µM | Potency [9] 25.2 µM
inactive: Potency [1] | Potency [2] | Potency [3] | Potency [4] | Potency [6] | Potency [8]

Cc1ccn2nc(S(=O)(=O)Nc3c(F)cccc3F)nc2n1
active: Potency [7] 39.9 µM
inactive: Potency [1] | Potency [2] | Potency [3] | Potency [4] | Potency [5] | Potency [6] | Potency [8]

ClC1(Cl)C2(Cl)C3(Cl)C4(Cl)C(Cl)(Cl)C5(Cl)C3(Cl)C1(Cl)C5(Cl)C24Cl (stereo not drawn)
inactive: Potency [1] | Potency [2] | Potency [3] | Potency [4] | Potency [5] | Potency [9] | Potency [6] | Potency [8]

CCOC(=O)Cc1ccccc1
inactive: Potency [1] | Potency [2] | Potency [3] | Potency [4] | Potency [5] | Potency [6] | Potency [8]

COC(=O)c1ccccc1S(=O)(=O)NC(=O)Nc1nc(C)nc(OC)n1
inactive: Potency [1] | Potency [2] | Potency [3] | Potency [6] | Potency [8]
active: Potency [4] 8.88 µM | Potency [5] 35.3 µM

Oc1cccc(Cl)c1Cl
active: Potency [4] 56.6 µM | Potency [5] 80 µM
inactive: Potency [1] | Potency [2] | Potency [3] | Potency [7] | Potency [6] | Potency [8]

COP(=S)(OC)Oc1nc(Cl)c(Cl)cc1Cl
inactive: Potency [1] | Potency [2] | Potency [3] | Potency [4] | Potency [6]
active: Potency [5] 79.6 µM | Potency [7] 25.2 µM | Potency [8] 11.2 µM

CSC(C)(C)/C=N/O
inactive: Potency [1] | Potency [2] | Potency [3] | Potency [4] | Potency [7] | Potency [9] | Potency [6] | Potency [8]

Brc1cccc(-c2ccccc2)c1
active: Potency [9] 12.7 µM
inactive: Potency [1] | Potency [2] | Potency [3] | Potency [4] | Potency [5] | Potency [6] | Potency [8]

CCC[CH2][Sn]([CH2]CCC)([CH2]CCC)[O][Sn]([CH2]CCC)([CH2]CCC)[CH2]CCC
inactive: activity change, negative = inhibition [1] -1.88% [at 10.5 µM] | activity change, negative = inhibition [2] 2.81% [at 10.5 µM] | activity change, negative = inhibition [3] 0.495% [at 10.5 µM] | activity change, negative = inhibition [9] -6.75% [at 10.5 µM] | activity change, negative = inhibition [8] -17.7% [at 10.5 µM]
active: Potency [4] 0.155 µM | Potency [5] 0.981 µM | Potency [6] 1.7 µM

ClSC(Cl)(Cl)Cl
active: Potency [4] 10.1 µM | Potency [7] 31.8 µM
inactive: Potency [1] | Potency [2] | Potency [3] | Potency [5] | Potency [6] | Potency [8]

NC(=O)C(Cl)Cl
inactive: Potency [1] | Potency [2] | Potency [3] | Potency [4] | Potency [5] | Potency [7] | Potency [6] | Potency [8]

N#CCCl
active: Potency [4] 29.5 µM | Potency [5] 37.1 µM | Potency [9] 33.1 µM | Potency [8] 66 µM
inactive: Potency [1] | Potency [2] | Potency [3]

Oc1cc(Cl)cc(Cl)c1
inactive: Potency [1] | Potency [2] | Potency [3] | Potency [5] | Potency [6] | Potency [8]
active: Potency [4] 71.7 µM | Potency [9] 32 µM

C[N+]1(C)[C@@H]2CC[C@H]1CC(OC(=O)C(CO)c1ccccc1)C2 (stereo partly drawn)
inactive: Potency [1] | Potency [2] | Potency [4] | Potency [5] | Potency [7] | Potency [9] | Potency [6] | Potency [8]

CC(C)C(Nc1ccc(C(F)(F)F)cc1Cl)C(=O)OC(C#N)c1cccc(Oc2ccccc2)c1 (stereo not drawn)
active: Potency [5] 9.01 µM | Potency [7] 6.38 µM
inactive: Potency [1] | Potency [2] | Potency [3] | Potency [6]

C[C@]12Cc3cn[nH]c3C[C@@H]1CC[C@@H]1[C@@H]2CC[C@@]2(C)[C@H]1CC[C@]2(C)O
active: Potency [5] 0.776 µM | Potency [7] 0.977 µM
inactive: Potency [1] | Potency [2] | Potency [3] | Potency [9] | Potency [6]
